Reference: PubChem BioAssay (NCATS)
Results filed as inconclusive are left out. Activity calls are given as the source filed them. Unless noted, calls follow the shape of the full dose curve.

Assays:
[1] = molecular target: Lysosomal acid glucosylceramidase (Homo sapiens) (UniProt P04062); assay: Glucocerebrosidase-p2 (AID 348; in the data active = potency below about 10 µM; also: potency is read from the fitted curve at half-maximal effect); settings: purified GBA, blue fluorogenic substrate, 40 min
Chain of Lysosomal acid glucosylceramidase (Homo sapiens) (P04062 whole entry, looked up): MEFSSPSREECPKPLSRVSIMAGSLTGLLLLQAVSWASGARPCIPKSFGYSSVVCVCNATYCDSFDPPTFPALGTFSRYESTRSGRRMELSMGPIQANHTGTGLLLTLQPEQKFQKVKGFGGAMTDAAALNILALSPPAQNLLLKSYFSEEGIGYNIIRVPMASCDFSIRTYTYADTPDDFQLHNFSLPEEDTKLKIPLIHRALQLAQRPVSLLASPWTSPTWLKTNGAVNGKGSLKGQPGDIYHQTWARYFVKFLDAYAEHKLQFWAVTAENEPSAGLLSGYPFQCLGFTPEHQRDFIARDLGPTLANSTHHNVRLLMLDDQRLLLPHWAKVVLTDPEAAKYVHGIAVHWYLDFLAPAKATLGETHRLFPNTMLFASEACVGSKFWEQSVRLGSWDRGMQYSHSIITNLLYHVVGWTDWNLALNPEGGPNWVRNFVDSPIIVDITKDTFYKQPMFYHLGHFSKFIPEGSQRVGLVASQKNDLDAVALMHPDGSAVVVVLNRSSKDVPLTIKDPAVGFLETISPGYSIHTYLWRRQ
Procedure, shortened: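 Compounds titrated from 0.6 nM upwards against 0.2 nM enzyme in pH 5.9 citric acid/KH2PO4, taurocholate, tween-20; blue fluorogenic substrate 80 uM, 40 min room temperature, stopped and read Ex 365/Em 440 for AC50.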

[2] = AP1 Signaling Pathway (AID 357; active = well fitted curve in either direction with a large enough effect, not every such curve was filed as active; also: % is scaled to controls: 0 for no effect and ±100 for the full control effect); settings: ME-180 AP-1-bla reporter, EGF-induced, beta-lactamase ratio, 5 h; at 7.69 µM (top of the series) unless noted
Procedure, shortened: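 ME-180 cells with beta-lactamase reporter under AP-1 response element, stimulated with EC50 EGF; compounds tested in titration series, 5 h at 37 °C. CCF4 substrate added 2.5 h at room temperature; 460/530 nm emission ratio gave %activity and AC50.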

[3] = molecular target: Cytochrome P450 1A2 (Homo sapiens) (UniProt P05177); assay: p450-cyp1a2 (AID 410); settings: recombinant CYP1A2, luciferin-ME demethylation, luminescence; series mostly up to 57 µM; also: potency is read from the fitted curve at half-maximal effect;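 as to activity change, negative = inhibition: -100% = full effect of reference inhibitor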
Chain of Cytochrome P450 1A2 (Homo sapiens) (P05177 whole entry, looked up): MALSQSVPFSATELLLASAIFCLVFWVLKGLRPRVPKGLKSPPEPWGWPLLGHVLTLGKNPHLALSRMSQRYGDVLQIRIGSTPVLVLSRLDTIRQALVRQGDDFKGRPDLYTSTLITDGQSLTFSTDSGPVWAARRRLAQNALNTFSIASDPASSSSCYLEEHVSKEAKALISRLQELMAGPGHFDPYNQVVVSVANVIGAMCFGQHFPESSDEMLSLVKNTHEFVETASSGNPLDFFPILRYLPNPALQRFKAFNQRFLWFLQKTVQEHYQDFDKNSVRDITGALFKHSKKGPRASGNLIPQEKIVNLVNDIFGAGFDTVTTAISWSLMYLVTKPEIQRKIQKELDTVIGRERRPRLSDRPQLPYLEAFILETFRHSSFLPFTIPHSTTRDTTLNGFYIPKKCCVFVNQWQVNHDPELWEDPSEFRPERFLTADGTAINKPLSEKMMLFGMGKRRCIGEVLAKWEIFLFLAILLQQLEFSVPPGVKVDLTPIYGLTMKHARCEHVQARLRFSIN
Procedure, shortened: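 Human CYP1A2 (20nM) demethylated Luciferin-ME at its Km (100uM) in 100mM KPO4. After 10 min compound preincubation, NADPH regeneration ran the reaction 60 min at room temperature. Luciferin was read by luminescence, normalized to 57 uM furafylline.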

[4] = NFAT Signaling Pathway (AID 444; active = well fitted curve in either direction with a large enough effect, not every such curve was filed as active;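 also: carbachol stimulus at about its EC50 of 1 µM final; % is scaled to controls: 0 for no effect and ±100 for the full control effect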); settings: Jurkat NFAT-bla M1, carbachol, beta-lactamase ratio, 5 h; at 7.69 µM (top of the series) unless noted
Procedure, shortened: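 Jurkat cells with NFAT-driven β-lactamase reporter and co-expressed M1 receptor, stimulated with carbachol (final 1 uM, ~EC50), compound titration, 5 h at 37 °C. CCF4 loaded 1 h at RT; 460/530 nm ratio gave %activity and AC50.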

[5] = molecular target: Glucocorticoid receptor (Homo sapiens) (UniProt P04150); assay: GR-EFC Redistribution (AID 451); settings: CHO-K1 GR-EFC translocation, beta-gal luminescence, 2 h; also: potency is read from the fitted curve at half-maximal effect
Chain of Glucocorticoid receptor (Homo sapiens) (P04150 whole entry, looked up, the tested form may be a part): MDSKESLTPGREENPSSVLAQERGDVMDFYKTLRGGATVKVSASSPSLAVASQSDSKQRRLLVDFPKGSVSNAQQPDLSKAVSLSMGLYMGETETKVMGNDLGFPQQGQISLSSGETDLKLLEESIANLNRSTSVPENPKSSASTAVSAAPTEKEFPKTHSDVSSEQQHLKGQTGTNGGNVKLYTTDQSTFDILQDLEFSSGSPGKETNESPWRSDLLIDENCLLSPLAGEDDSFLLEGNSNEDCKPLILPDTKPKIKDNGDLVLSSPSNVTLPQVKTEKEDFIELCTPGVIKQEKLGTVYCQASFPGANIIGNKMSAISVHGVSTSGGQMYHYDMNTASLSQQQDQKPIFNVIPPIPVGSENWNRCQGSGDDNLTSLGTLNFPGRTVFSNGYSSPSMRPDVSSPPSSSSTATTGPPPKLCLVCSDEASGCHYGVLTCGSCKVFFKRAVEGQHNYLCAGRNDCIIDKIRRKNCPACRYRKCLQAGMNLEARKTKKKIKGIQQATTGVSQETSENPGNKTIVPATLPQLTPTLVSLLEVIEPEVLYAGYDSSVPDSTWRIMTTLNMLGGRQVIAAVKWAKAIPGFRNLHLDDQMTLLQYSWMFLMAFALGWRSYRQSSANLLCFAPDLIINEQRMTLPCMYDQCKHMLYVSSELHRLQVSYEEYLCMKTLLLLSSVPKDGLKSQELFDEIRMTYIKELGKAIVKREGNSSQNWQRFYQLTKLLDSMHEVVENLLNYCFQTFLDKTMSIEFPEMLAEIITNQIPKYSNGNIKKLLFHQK
Procedure, shortened: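 CHO-K1 cells expressing nuclear EA and GR-ED fragments of b-gal; compounds titrated up to 46 uM final, 2 h at 37 C. GR nuclear translocation read as complemented b-gal luminescence after 1 h RT detection.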

[6] = molecular target: Mitogen-activated protein kinase 10 (Mus musculus) (UniProt Q61831); assay: JNK3 AlphaScreen Assay (AID 530; active = well fitted curve in either direction with a large enough effect, not every such curve was filed as active;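 also: kinase came from lysate of stimulated human HepG2 cells; signal reports phosphorylation of biotinylated GST-cJun 1-79 at Ser73 with 10 µM ATP; % is scaled to controls: 0 for no effect and ±100 for the full control effect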); settings: JNK3 lysate, c-Jun phosphorylation; series mostly up to 57.1 µM
Procedure, shortened: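 qHTS format: compounds tested as titrations against IL-1beta/TNF-alpha-activated HepG2 lysate JNK3 with biotin-GST-cJun substrate and 10 uM ATP at room temperature. Loss of anti-phospho-cJun AlphaScreen signal indicates inhibition.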

[7] = molecular target: 3',5'-cyclic-AMP phosphodiesterase 4B (Homo sapiens) (UniProt Q07343); assay: qHTS Assay for Inhibitors of PDE-IV (AID 607; active = well fitted activation curve with a large enough effect in the main read-out, with a control signal flat, not every such curve was filed as active; also: % of control where 0% means no effect); settings: HEK293 ACTOne CNG channel cells, membrane potential fluorescence; series mostly up to 22.9 µM
Chain of 3',5'-cyclic-AMP phosphodiesterase 4B (Homo sapiens) (Q07343 whole entry, looked up): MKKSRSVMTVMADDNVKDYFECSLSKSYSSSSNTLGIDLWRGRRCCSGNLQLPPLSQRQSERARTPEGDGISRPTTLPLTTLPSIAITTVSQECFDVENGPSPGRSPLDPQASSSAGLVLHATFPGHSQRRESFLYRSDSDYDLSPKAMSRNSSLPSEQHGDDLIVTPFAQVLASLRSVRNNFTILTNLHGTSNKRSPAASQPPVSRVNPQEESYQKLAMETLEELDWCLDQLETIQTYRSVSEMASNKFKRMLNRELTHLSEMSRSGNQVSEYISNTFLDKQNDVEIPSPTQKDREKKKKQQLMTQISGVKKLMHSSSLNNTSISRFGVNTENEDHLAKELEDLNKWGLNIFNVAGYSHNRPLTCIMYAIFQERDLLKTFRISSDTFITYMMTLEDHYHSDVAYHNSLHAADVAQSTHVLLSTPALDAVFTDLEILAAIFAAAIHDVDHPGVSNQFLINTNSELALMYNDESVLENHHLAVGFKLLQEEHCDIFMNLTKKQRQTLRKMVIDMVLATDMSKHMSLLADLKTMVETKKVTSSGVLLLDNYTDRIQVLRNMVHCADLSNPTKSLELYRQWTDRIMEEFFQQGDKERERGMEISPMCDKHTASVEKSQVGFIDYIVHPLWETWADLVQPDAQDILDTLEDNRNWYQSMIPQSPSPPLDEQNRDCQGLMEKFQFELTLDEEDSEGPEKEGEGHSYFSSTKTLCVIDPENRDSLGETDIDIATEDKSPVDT
Procedure, shortened: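 Cell-based read-out of cAMP via a modified cyclic nucleotide-gated channel and membrane potential dye (535/590 nm) in HEK293 cells expressing PDE4 endogenously. Compounds tested up to 22.9 uM final; 100 uM RO 20-1724 reference.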

[8] = qHTS Assay for Lipid Storage Modulators (AID 1519); settings: Drosophila S3 cells, BODIPY lipid droplet/cell ratio, laser cytometry, cells loaded with oleic acid; for activity change, negative = inhibition: at 57.5 µM (top of the series)
Procedure, shortened: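 Cells seeded at 5,000 per well were treated with compounds over a concentration series and loaded with oleic acid (400 uM, as added). Lipid droplet fluorescence (488 nm excitation, 500-530 nm channel) was read by laser-scanning cytometry and normalized to 20 uM Triacsin C.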

[9] = Stat Signaling Pathway (AID 446; active = well fitted curve in either direction with a large enough effect, not every such curve was filed as active;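 also: ME-180 cervical cancer cells given 40 pM IL-6 alongside compound; SIE-controlled beta-lactamase reporter measured as 460/530 nm FRET emission ratio; % is scaled to controls: 0 for no effect and ±100 for the full control effect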); settings: ME-180 SIE beta-lactamase reporter, IL-6 stimulated, 5 h; at 7.69 µM (top of the series) unless noted
Procedure, shortened: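 Reporter line: ME-180 cervical carcinoma, SIE-beta-lactamase. Treatment: compound with 40 pM IL-6, 5 hrs, 37 C, in low-serum OPTI-MEM with 10 mM HEPES pH 7.3. Detection: 460/530 nm fluorescence.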

[10] = molecular target: Glucocorticoid receptor (Homo sapiens) (UniProt P04150); assay: GR-GFP Redistribution (AID 450;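 active = compounds whose dose series gives a full or clear partial fitted curve of increased nuclear translocation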; also: potency is read from the fitted curve at half-maximal effect); settings: U2OS GR-GFP nuclear translocation, laser cytometry, 2 h
[11] = Confirmation and Secondary Assay for Modulators of Hemoglobin Beta Chain Splicing at IVS2 654 locus (AID 910; active = well fitted curve in the direction sought with a large enough effect; an effect the other way counts as inactive or inconclusive;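 also: HeLa cells stably carrying EGFP split by mutant beta-globin IVS2-654 intron; % of control where 0% means no effect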); settings: HeLa EGFP-654 splicing reporter, GFP fluorescence, 48 h; series mostly up to 38.3 µM
Procedure, shortened: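 HeLa cells stably expressing EGFP interrupted by β-globin IVS2-654 intron, seeded overnight in Opti-MEM/2% FCS, then treated 2 days at 37 °C. Restored splicing read as total peak GFP intensity per well by laser scanning cytometry (488 nm excitation, 500–520 nm emission); 500 nM antisense PNA as control.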

[12] = molecular target: Ubiquitin carboxyl-terminal hydrolase 1 (Homo sapiens) (UniProt O94782); assay: Inhibitors of USP1/UAF1: Pilot qHTS (AID 504865; active = well fitted curve in the direction sought with a large enough effect; an effect the other way counts as inactive or inconclusive;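 also: rhodamine fluorescence freed from ubiquitin-rhodamine substrate followed over time; top concentration of the series differs between compounds; % is scaled to controls: 0 for no effect and ±100 for the full control effect; nearly all actives have a fitted effect of over 35% in size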); settings: purified USP1/UAF1, Ub-rhodamine cleavage fluorescence; series mostly up to 54.9 µM
Chain of Ubiquitin carboxyl-terminal hydrolase 1 (Homo sapiens) (O94782 whole entry, looked up): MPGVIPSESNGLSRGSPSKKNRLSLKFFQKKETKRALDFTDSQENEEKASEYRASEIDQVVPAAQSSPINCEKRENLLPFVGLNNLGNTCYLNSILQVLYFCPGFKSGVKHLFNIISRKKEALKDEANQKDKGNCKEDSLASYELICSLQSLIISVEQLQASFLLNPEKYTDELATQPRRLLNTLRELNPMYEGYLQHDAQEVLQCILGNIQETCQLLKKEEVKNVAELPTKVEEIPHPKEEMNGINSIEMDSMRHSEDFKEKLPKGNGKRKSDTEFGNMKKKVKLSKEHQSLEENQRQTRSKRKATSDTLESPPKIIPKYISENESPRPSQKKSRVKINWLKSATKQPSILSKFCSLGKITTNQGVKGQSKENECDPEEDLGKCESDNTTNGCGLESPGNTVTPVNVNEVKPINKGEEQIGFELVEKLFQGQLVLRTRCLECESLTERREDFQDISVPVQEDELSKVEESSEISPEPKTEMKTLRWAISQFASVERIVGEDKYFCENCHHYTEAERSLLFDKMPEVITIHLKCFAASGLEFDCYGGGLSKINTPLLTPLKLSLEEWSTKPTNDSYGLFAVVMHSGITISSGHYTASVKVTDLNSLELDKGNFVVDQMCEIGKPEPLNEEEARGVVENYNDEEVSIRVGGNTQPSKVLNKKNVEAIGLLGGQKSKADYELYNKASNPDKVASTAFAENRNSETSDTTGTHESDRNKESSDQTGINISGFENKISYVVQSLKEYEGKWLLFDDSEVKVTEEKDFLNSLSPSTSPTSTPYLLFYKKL
Procedure, shortened: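 1nM USP1/UAF1 + cpd, 15 min RT; start w/ Ub-Rho 150nM final; kinetic FL 480/540 nm, 6 reads q60 s. Buffer 50mM HEPES pH 7.8, 0.5mM EDTA, 1mM TCEP, 0.01% Tween-20, 0.1 mg/ml BSA.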

[13] = molecular target: Cytochrome P450 2D6 (Homo sapiens) (UniProt P10635); assay: qHTS Assay for Inhibitors and Substrates of Cytochrome P450 2D6 (AID 891; active = well fitted curve in the direction sought with a large enough effect; an effect the other way counts as inactive or inconclusive; also: potency is read from the fitted curve at half-maximal effect; nearly all actives have a fitted effect of over 60% in size); settings: recombinant CYP2D6, luciferin-ME EGE luminescence; series mostly up to 57.1 µM
Chain of Cytochrome P450 2D6 (Homo sapiens) (P10635 whole entry, looked up): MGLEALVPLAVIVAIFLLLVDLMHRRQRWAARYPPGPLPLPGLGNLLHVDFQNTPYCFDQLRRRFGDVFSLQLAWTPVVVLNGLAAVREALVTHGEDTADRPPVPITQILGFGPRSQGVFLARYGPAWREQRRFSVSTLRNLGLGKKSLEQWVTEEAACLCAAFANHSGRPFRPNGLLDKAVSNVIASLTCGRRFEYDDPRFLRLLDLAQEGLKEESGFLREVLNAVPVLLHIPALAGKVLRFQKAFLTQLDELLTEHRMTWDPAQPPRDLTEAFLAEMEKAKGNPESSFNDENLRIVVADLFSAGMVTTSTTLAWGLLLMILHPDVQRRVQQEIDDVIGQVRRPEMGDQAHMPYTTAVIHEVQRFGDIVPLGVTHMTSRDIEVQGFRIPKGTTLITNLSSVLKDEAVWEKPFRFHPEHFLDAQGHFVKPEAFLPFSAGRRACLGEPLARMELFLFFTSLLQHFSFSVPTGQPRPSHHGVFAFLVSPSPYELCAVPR
Procedure, shortened: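 Human CYP2D6 (5 nM) with 30 uM Luciferin-ME EGE (at Km) in 100 mM KPO4, compound preincubated 10 min, then NADPH regeneration system for 60 min at room temperature. Luciferin read by luminescence; normalized to 1.43 uM quinidine.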

[14] = molecular target: Cytochrome P450 3A4 (Homo sapiens) (UniProt P08684); assay: qHTS Assay for Inhibitors and Substrates of Cytochrome P450 3A4 (AID 884; active = well fitted curve in the direction sought with a large enough effect; an effect the other way counts as inactive or inconclusive; also: nearly all actives have a fitted effect of over 50% in size; also: potency is read from the fitted curve at half-maximal effect); settings: recombinant CYP3A4, Luciferin-PPXE luminescence; series mostly up to 57.1 µM
Chain of Cytochrome P450 3A4 (Homo sapiens) (P08684 whole entry, looked up): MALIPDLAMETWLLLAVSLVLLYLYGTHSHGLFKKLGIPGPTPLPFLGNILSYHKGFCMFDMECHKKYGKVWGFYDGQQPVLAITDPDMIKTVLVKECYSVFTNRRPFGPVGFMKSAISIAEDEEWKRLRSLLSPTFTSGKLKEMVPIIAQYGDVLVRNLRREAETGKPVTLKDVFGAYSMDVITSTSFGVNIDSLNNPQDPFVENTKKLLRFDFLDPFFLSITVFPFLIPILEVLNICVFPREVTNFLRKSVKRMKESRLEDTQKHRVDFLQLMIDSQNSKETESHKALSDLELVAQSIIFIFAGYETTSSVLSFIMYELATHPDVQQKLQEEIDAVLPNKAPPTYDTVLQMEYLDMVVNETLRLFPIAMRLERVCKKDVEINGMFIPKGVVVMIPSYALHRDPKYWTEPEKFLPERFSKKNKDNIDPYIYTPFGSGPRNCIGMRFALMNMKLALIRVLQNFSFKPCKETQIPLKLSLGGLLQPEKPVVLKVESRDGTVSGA
Procedure, shortened: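 20 nM human CYP3A4 with 25 uM Luciferin-PPXE (at KM) in 200 mM KPO4, preincubated 10 min with compound; NADPH regeneration started a 60 min RT reaction. Luciferin detected by luminescence, normalized to 57 uM ketoconazole as full inhibition.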

[15] = molecular target: Cytochrome P450 3A4 (Homo sapiens) (UniProt P08684); assay: qHTS Assay for Activators of Cytochrome P450 3A4 (AID 885; active = well fitted curve in the direction sought with a large enough effect; an effect the other way counts as inactive or inconclusive; also: nearly all actives have a fitted effect of over 65% in size; also: potency is read from the fitted curve at half-maximal effect); settings: recombinant CYP3A4, Luciferin-PPXE luminescence, 60 min; series mostly up to 57.1 µM
Procedure, shortened: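 Signal was normalized against complete inhibition by 57 uM ketoconazole. The reaction used 20nM CYP3A4 with 25uM Luciferin-PPXE, 10-min compound preincubation and a 60-min NADPH-supported step at RT.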

[16] = qHTS Assay for Identification of Small Molecule Agonists for Hypoxia Response Element Signaling Pathway (AID 914; active = well fitted activation curve with a large enough effect in the signal ratio, with a control signal flat, not every such curve was filed as active; the % refers to the signal ratio; also: potency is read from the fitted curve at half-maximal effect); settings: ME-180 (cervical carcinoma) HRE-bla reporter, beta-lactamase ratio, CoCl2, 17 h; activation: stronger effect = higher value
Procedure, shortened: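 qHTS titration; ME-180 HRE-bla cells; EC50 CoCl2 co-treatment, 17 h at 37 degrees Celsius; CCF4 dye, ex 405nm, em 460nm and 530nm; %Activity from ratio; AC50.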

[17] = Confirmation and Secondary Assay for Modulators of Hemoglobin Beta Chain Splicing at IVS2 705 locus (AID 930; active = well fitted curve in the direction sought with a large enough effect; an effect the other way counts as inactive or inconclusive;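 also: HeLa cells stably expressing the EGFP-705 splicing reporter; GFP fluorescence per well restored by corrected splicing of the IVS2-705 intron in EGFP; % of control where 0% means no effect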); settings: HeLa EGFP-705 splicing reporter, GFP fluorescence, 48 h; series mostly up to 38.3 µM
Procedure, shortened: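 Secondary splice-site specificity test uses HeLa expressing CMV-driven EGFP interrupted by IVS2-705; cells were treated 2 days at 37C with 500 nM antisense PNA as positive control.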

[18] = measured here: cell count channel max response
[19] = measured here: lipid channel max response

c1ccc(-c2ccc(N3CC[C@@]4(CCCNC4)C3)cc2)cc1
15.2%: max response [8, 19]
9.08%: max response [8, 18]
active: Potency [3] 12.6 µM
inactive: Potency [1] > 11.4 µM | activity change, negative = inhibition [2] 16.6% | activity change, negative = inhibition [4] 10.5% | Potency [5] > 46 µM | Potency [6] | Potency [7] | activity change, negative = inhibition [8] 4.33%

CS(=O)(=O)Nc1cccc(-c2nc(N3CCNCC3)c3ccccc3n2)c1
active: Potency [3] 20 µM
18.5%: max response [8, 19]
12.3%: max response [8, 18]
inactive: Potency [1] > 11.4 µM | activity change, negative = inhibition [2] 5.71% | activity, negative = inhibition [9] 2.63% | Potency [10] > 46 µM | Potency [5] > 46 µM | Potency [6] | Potency [7] | Potency [11] | activity change, negative = inhibition [8] 5.5% | Potency [12]

COc1ccccc1CN1CCC2(CC1)CCN(S(=O)(=O)c1ccccc1)CC2
active: Potency [13] 0.158 µM
23.6%: max response [8, 19]
19%: max response [8, 18]
inactive: Potency [1] > 11.4 µM | activity change, negative = inhibition [2] -0.16% | Potency [3] | activity, negative = inhibition [9] 5.45% | Potency [5] > 46 µM | Potency [6] | Potency [7] | activity change, negative = inhibition [8] 0.93%

O=C(c1cccc(F)c1)N1CCC2(CC1)CCN(C(c1ccccc1)c1ccccc1)CC2
12.8%: max response [8, 18]
19.8%: max response [8, 19]
active: Potency [3] 10 µM | Potency [15] 5.01 µM | Potency [13] 3.16 µM
inactive: Potency [1] > 11.4 µM | activity change, negative = inhibition [2] 2.86% | Potency [5] > 46 µM | Potency [6] | Potency [7] | Potency [14] | activity change, negative = inhibition [8] 4.65%

CN1CCN(c2ncc3ncc(=O)n(Cc4cccs4)c3n2)CC1
inactive: Potency [1] > 11.4 µM | activity change, negative = inhibition [2] -18.1% | activity, negative = inhibition [9] -10.9% | Potency [10] > 9.22 µM | Potency [5] > 46 µM | Potency [6] | Potency [7] | Potency [15] | activity change, negative = inhibition [8] 4.27%
33.1%: max response [8, 19]
active: Potency [3] 3.98 µM
26.8%: max response [8, 18]

Cc1ccccc1-c1cncnc1NCCN1CCOCC1
active: Potency [3] 15.8 µM | Potency [14] 1.58 µM | Potency [16] 3.16 µM
3.28%: max response [8, 19]
inactive: Potency [1] > 11.4 µM | activity change, negative = inhibition [2] 24.4% | Potency [10] > 46 µM | Potency [5] > 46 µM | Potency [6] | Potency [7] | Potency [15] | Potency [11] | outcome [17] | activity change, negative = inhibition [8] 4.31% | Potency [12]
0.273%: max response [8, 18]
